The source of these data is PubChem BioAssay (NCI).

Each structure is given as a SMILES string. This is part of a sample that, as a whole, favours compounds with a hit. Of some 83,000 tested, about 20% had one in any assay.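 Activity criterion: percent growth below 10, measured after cells in 96-well plates were exposed to a single compound concentration for 48 hours.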 A number with no mark means an inactive call. Calls of active or inactive are those of the source.

What all share (assay): NCI-60 one-dose screen, 48 h (100 = growth as untreated, 0 = no growth, -100 = all killed)
Holding throughout (details): 10 µM unless noted

Assay [1] deals with SK-MEL-2 melanoma.
The subject of assay [2] is SN12C renal.
Assay [3] concerns UO-31 renal.
Assay [4] relates to TK-10 renal.
Assay [5] deals with ACHN renal.
The subject of assay [6] is CAKI-1 renal.
Assay [7] has as its system A498 renal.
Assay [8] has as its system CCRF-CEM leukemia.
The test system of assay [9] is MOLT-4 leukemia.
The test system of assay [10] is RPMI-8226 leukemia.
In assay [11] the test system is OVCAR-8 ovarian.
The test system of assay [12] is OVCAR-5 ovarian.
The subject of assay [13] is SK-OV-3 ovarian.
For assay [14], the system named is IGROV1 ovarian.
The test system of assay [15] is OVCAR-3 ovarian.
The test system of assay [16] is HS 578T breast.
Assay [17] deals with NCI/ADR-RES ovarian.
Assay [18] relates to OVCAR-4 ovarian.
For assay [19], the system named is SR leukemia.
Assay [20] has as its system EKVX NSCLC.

For `O=C(Cc1ccc(F)c(Cl)c1)Nc1cc(C2(C(F)(F)F)CC2)nn1CC1CCCCC1`, the growth in assay [1] was -48.8% (active); in assay [2] it was 6.18% (active); in [3], -3.33% (active); in assay [4], 3.08% (active); in [5] it was -7.99% (active); in assay [6], -14.3% (active). The growth in [7] was -33.2% (active); in assay [8], 20.1%; in assay [9], 11.7%; in [10], 4.24% (active); in [11] it was 8.52% (active); in assay [12], 0.818% (active). For the same compound, the growth in assay [13] was -19.9% (active); in assay [14], 24.5%; in [15], 6.25% (active); in assay [16] it was -0.843% (active); in assay [17], 4.86% (active).
For `O=C1NC(=O)C(Cn2cnc3ccccc32)N1` (stereo unspecified), the growth in assay [1] was 107%; in assay [2], 98.6%; in assay [3] it was 92.6%; in assay [4], 99.6%; in [5] it was 99.8%; in assay [6], 101%. For the same compound, the growth is 76.6% in assay [7]; 102% in assay [8]; 99.6% in assay [9]; 99.5% in assay [10]; 106% in assay [11]; 110% in assay [12]. For the same compound, the growth in assay [18] was 105%; in assay [13] it was 101%; in assay [14], 105%; in assay [15], 103%; in [16], 107%; in assay [17], 101%.
In the case of `COc1ccc(C2=Nn3c(nnc3-c3cc(Cl)cc(Cl)c3Cl)SC2)cc1`, the growth in [1] is 22.4%; in assay [2] it was 39.3%; in [3], 5.61% (active); in [4], 57.5%; in [5], 33.5%; in [6], 47.6%. For the same compound, the growth in assay [7] is -11.3% (active); in assay [8] it was 0.0891% (active); in assay [9], 8.31% (active); in assay [10] it was 1.17% (active); in assay [11], 19.5%; in assay [12], 6.36% (active). Moreover, the growth in assay [18] was 30.8%; in assay [13], 24.4%; in assay [14], -11% (active); in assay [15], -24.6% (active); in [16], 11.7%; in assay [17], -20.8% (active).
In the case of `O=c1c2cc(F)cc(Cl)c2sc2c(NCCCNCCO)nc3ccccc3c12`, the growth is 107% in assay [1]; 83.4% in [2]; 59.8% in [3]; 100% in assay [4]; 83.8% in assay [5]; 71.2% in assay [6]. Also, the growth in assay [7] is 56.2%; in assay [8], 15.8%; in assay [9] it was 60.6%; in [19], -6.83% (active); in [11] it was 95.7%; in assay [12], 93.7%. The growth in [18] was 79.1%; in assay [13] it was 93.9%; in [14], 79.4%; in [15] it was 96.1%; in assay [16] it was 88.1%; in [17] it was 89.2%.
`CN(C(=O)NCc1cccc(F)c1Cl)[C@H](COC(=O)Nc1cc2ccccc2cn1)CC(O)CO` (stereo partly specified): the growth was 113% in assay [1]; 86.1% in assay [2]; 51.8% in assay [3]; 101% in [4]; 107% in [5]; 25.8% in assay [6]. Besides, the growth in assay [7] is 54.7%; in assay [8], 64.9%; in assay [9] it was 94.9%; in [10], 119%; in [11], 88.1%; in assay [12] it was 95.8%. Moreover, the growth in assay [18] was 94.6%; in [13] it was 78.5%; in assay [14], 71.9%; in [15], 103%; in assay [16] it was -0.749% (active); in assay [17] it was 98.6%.
For the compound `COc1ccc2sc3c(NCCCN(C)C)nc4ccccc4c3c(=O)c2c1`, the growth in assay [1] is 95.9%; in assay [2], 72.3%; in assay [3], 48.4%; in assay [4], 78%; in [5] it was 69.9%; in assay [6], 63%. Moreover, the growth in assay [7] is 17.4%; in assay [8], 4.23% (active); in [9], -16.2% (active); in assay [19], -39.2% (active); in assay [11], 61.9%; in assay [12], 89.8%. For the same compound, the growth was 74.9% in assay [13]; 54.2% in [14]; -18.5% (active) in assay [15]; 73% in assay [16]; 55.7% in assay [17].
As to `CCOC(=O)c1c(C)oc2ncnc(N3CCN(C(=O)COc4ccc(C(C)(C)C)cc4)CC3)c12`, the growth in assay [1] was 93.7%; in [2] it was 82.7%; in assay [3], 48%; in assay [4], 94.1%; in [5] it was 85.9%; in assay [6] it was 84.3%. Further, the growth in [7] is 82%; in [8] it was 76.2%; in assay [9], 59.1%; in assay [10], 44.9%; in assay [11] it was 81.5%; in assay [12], 96.8%. Further, the growth in assay [18] was 74.4%; in assay [13] it was 85.4%; in assay [14], 73.7%; in [15], 98.4%; in assay [16] it was 78.8%; in assay [17] it was 73.6%.
Take `COc1ccc(C(=O)COC(=O)[C@H](C[Se][Se]C[C@H](NC(=O)c2ccc(Br)cc2F)C(=O)OCC(=O)c2ccc(OC)cc2)NC(=O)c2ccc(Br)cc2F)cc1`: the growth in assay [1] is -93.8% (active); in [2], -79.9% (active); in assay [3] it was -95.4% (active); in [4], -79.6% (active); in [5], -86.9% (active); in [6], -83.2% (active). For the same compound, the growth in assay [7] is -23.8% (active); in assay [8], -25.4% (active); in assay [9], -1.84% (active); in assay [19], -17.1% (active); in assay [11], -64.2% (active); in assay [12], -68.2% (active). Besides, the growth in assay [18] was -87.9% (active); in assay [13], -91.9% (active); in assay [14], -86.1% (active); in [15], -86.3% (active); in [16], -6.55% (active); in assay [17] it was -60% (active).
As for `CCOC(=O)c1cn2ncnc(Oc3ccc(NC(=O)NCCN(C)C)c(Cl)c3)c2c1C`, the growth was 112% in [1]; 63.9% in [2]; 62.1% in assay [3]; 105% in assay [4]; 84.5% in [5]; 65.8% in assay [6]. Besides, the growth is 57.5% in [7]; 43.4% in [8]; 53.9% in [9]; -13.1% (active) in assay [19]; 78.9% in assay [11]; 91.6% in [12]. Moreover, the growth in assay [18] was 82.4%; in [13] it was 94.1%; in [14], 78.7%; in [15], 75%; in assay [16], 85.6%; in [17] it was 88.7%.
With `COc1ccc(C2CC(c3ccc(Nc4ccnc5cc(Cl)ccc45)cc3)=NN2C=O)cc1` (stereo unspecified), the growth in [1] is 92.5%; in [2], 64.4%; in [3] it was 43.2%; in assay [4], 91.2%; in assay [5] it was 48.5%; in assay [6], 59.2%. Further, the growth is 101% in assay [7]; 14% in assay [8]; 25.8% in assay [9]; 30.9% in assay [10]; 73.3% in assay [11]; 102% in [12]. In addition, the growth in assay [18] is 62.3%; in assay [13], 96.9%; in [14], 67.5%; in [15], 52.7%; in assay [16], 68.8%; in [17], 51.7%.
With `C=C1C(=O)O[C@H]2[C@H]1CC/C(COC(=O)CCSSCCC(=O)OC/C1=C/CC[C@@]3(C)O[C@H]3[C@H]3OC(=O)C(=C)[C@@H]3CC1)=C\CC[C@@]1(C)O[C@@H]21`, the growth in assay [20] was 12.6%; in assay [2], -45.8% (active); in assay [3], -88.1% (active); in assay [4], -33.8% (active); in assay [5], -85.2% (active); in assay [6] it was 20.3%. For the same compound, the growth in [7] was 72.9%; in assay [8], -23.6% (active); in assay [9], -26.8% (active); in assay [19], -14.1% (active); in assay [10], -23.5% (active); in assay [12], 17.7%. In addition, the growth in assay [18] was 29.9%; in assay [13], 89.9%; in assay [14], -49.6% (active); in assay [15], -35.8% (active); in assay [16], 7.57% (active); in assay [17], 50.5%.
